# High-throughput results (PubChem)
# The list is not random: actives were taken first. Their share in the collection is about 3.9%.
# D1 agonist: agonists of human D1 dopamine receptor; HEK293 T-REx D1 cells, calcium flux, agonist mode; P21728; hit rate 1% among 360,000; activation, % at 2 µM; in the data active = activation above about 30%; note: 0% is about no effect
#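 Agonism was scored from calcium flux recorded over 180 s (1 read/s) after pintool compound addition, following a 10-cycle baseline. Cells were inducible force-coupled HEK293 TREx D1, plated overnight at 30 C and loaded with no-wash calcium dye.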
# USP2a inh: inhibitors of human ubiquitin-specific protease USP2a; USP2 core, Ub-CHOP2 coupled fluorogenic reporter, 485/531; Potency, µM (highest dose often 38.3 µM), inactives show at the highest dose activity change, negative = inhibition, hits mostly inhibitors; hit rate 0.01% among 330,000; O75604;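 note: potency is the fitted concentration of half-maximal effect; plate controls were DMSO wells for no effect and full inhibition by NEM control for full effect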
#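 Deubiquitinase activity read as fluorescence (485/531 nm) after Ub-CHOP2 cleavage activates the enterokinase reporter on its substrate; USP2 core 10nM, Ub-CHOP2 and substrate 25nM each, 30min compound preincubation then 60min RT; data normalized to NEM, curves fitted.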
# GALK inhibitor: inhibitors of human galactokinase; hit rate 0.007% among 270,000; Potency, µM (highest dose often 57.5 µM), without a hit: at the highest dose activity change, negative = inhibition, hits mostly inhibitors; AID 1868; P51570; Purified GALK, Kinase-Glo residual ATP luminescence; note: potency is the fitted concentration of half-maximal effect; % is set by controls: 0 for no effect and ±100 for the full control effect
# Target sequence (P51570 whole entry, looked up): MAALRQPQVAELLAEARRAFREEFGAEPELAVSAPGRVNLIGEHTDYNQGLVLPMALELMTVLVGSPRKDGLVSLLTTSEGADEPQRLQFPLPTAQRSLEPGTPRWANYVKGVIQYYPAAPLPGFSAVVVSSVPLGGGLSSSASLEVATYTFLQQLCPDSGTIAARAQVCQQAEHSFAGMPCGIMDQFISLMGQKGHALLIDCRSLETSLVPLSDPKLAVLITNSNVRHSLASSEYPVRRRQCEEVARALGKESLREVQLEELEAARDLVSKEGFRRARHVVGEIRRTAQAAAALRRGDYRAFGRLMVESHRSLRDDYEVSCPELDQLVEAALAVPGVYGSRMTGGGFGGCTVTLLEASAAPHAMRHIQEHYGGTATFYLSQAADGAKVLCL
#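 The enzyme phosphorylates galactose (100 uM) using ATP (35 uM); inhibition is detected as higher residual ATP, quantified by bioluminescence after 1 h reaction at room temperature, pH 8.0.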
# D1 antagonist: blocks dopamine activation of the human D1 receptor. P21728. HEK293 TREx D1 cells, calcium flux, dopamine EC80; active compounds read low. activity change, negative = inhibition, % at 10 µM. hit rate 3.2% among 360,000. AID 504652; in the data active = activity change below about -30%; note: % is set by controls: 0 for no effect and ±100 for the full control effect
#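 Antagonism measured as reduced calcium response to an EC80 dopamine addition following 180 s compound pre-read; cells were inducible HEK293 Trex D1 plated overnight at 30 C, read kinetically at 1 cycle/sec.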
# Eya2 phos inh: inhibitors of human Eya2 phosphatase activity; AID 488837; recombinant Eya2, OMFP fluorescence dephosphorylation (OMFP is methylfluorescein phosphate); Potency, µM (titrated, usually from 76.9 µM), for the others: top-dose activity, negative = inhibition, usual class: inhibitors; hit rate 0.006% among 330,000; O00167; note: potency is the fitted concentration of half-maximal effect; % is set by controls: 0 for no effect and ±100 for the full control effect
#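 Eya2 (0.2 uM) preincubated 10 min at ambient with compound, then OMFP substrate added at 50 uM; 10 min reaction in 50 mM HEPES pH 7.5, 50 mM NaCl, 5 uM MgCl2, 0.05% BSA, 1 mM DTT. Fluorescence read at Ex 485/Em 525 nm.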
# D1 potentiator: enhances dopamine response at the human D1 receptor | P21728 | HEK293 TREx D1 cells, calcium flux, dopamine EC20 potentiation | potentiation, % at 10 µM | hit rate 0.036% among 360,000; in the data active = potentiation above about 30%; note: 0% is about no effect
# * marks the source's active call; other numbers are inactive results; ? = inconclusive; nt = not tested or not shown; ! = repeats disagree. Unless noted, calls come from the whole dose curve; as a rule, active = well fitted inhibition curve with a large enough effect; inconclusive = small, poorly fitted or top-dose-only effect, or effect the other way; inactive = flat fitted curve, though single readings scatter.
SMILES,D1 agonist,USP2a inh,GALK inhibitor,D1 antagonist,Eya2 phos inh,D1 potentiator
COCc1cc(C)nc(SCc2ccc([N+](=O)[O-])cc2)c1C#N,8.2,-4.3%,4.1%,0.2,6.9%,44.4*
CCc1ccc(-n2nc(C)c3c(C)cc(=O)n(Cc4nc(-c5ccccc5)oc4C)c32)cc1,6.4,nt,nt,1.6,nt,2.8
CCc1ccc(NC(=O)C2CCN(S(=O)(=O)c3ccc4c(c3)CC(C)N4C(C)=O)CC2)cc1 (configuration not stated),2.9,0.8%,nt,-31.1*,0.3%,-5.2
Cc1cc(C)cc(N(CC(=O)NCc2ccccc2Cl)S(=O)(=O)c2c(C)noc2C)c1,0.5,nt,nt,-13.6,nt,3.5
C=CCOc1ccc(C2C(C(=O)c3ccco3)=C(O)C(=O)N2c2nnc(C)s2)cc1 (configuration not stated),56.7*,4.4%,3.6%,-8.3,7.7%,0.6
OC(CNC1CCCCCC1)COc1cccc2ccccc12 (configuration not stated),44.9*,-1.4%,-2.4%,-14.7,?,0.3
Cc1ccc(CN2CCSc3ccc(C(=O)Nc4ccc(C)cc4)cc32)cc1,2.3,nt,nt,6.0,nt,-2.0
COc1ccc(-c2csc(NC(=O)c3ccccc3F)n2)cc1,0.2,3.3%,-0.9%,-2.7,4.2%,-7.2
O=[N+]([O-])c1ccc(S(=O)(=O)Nc2nnc(C(F)(F)F)s2)cc1,2.0,0.2%,-2.8%,-51.9*,-3.0%,-6.8
CCOC(=O)C1=C(COC(=O)c2ncc(Cl)c(Cl)c2Cl)NC(=O)NC1C (configuration not stated),-1.8,0.3%,nt,-48.8*,-12.8%,-4.3
CCOC(=O)COc1ccc(S(=O)(=O)Nc2ccc3c(c2)OCCO3)cc1,33.4*,0.0%,1.0%,-19.7,1.6%,-4.8
CC(C)OC(=O)CSc1nc2ncc(Cl)cc2[nH]1,2.1,1.8%,-2.7%,-30.3*,8.4%,-4.8
Cc1ccc(Nc2nc(CSc3nnnn3-c3ccccc3)cs2)cc1,1.3,nt,0.0%,4.5,nt,-2.6
COc1ccc(OC)c(CCNc2nc3ccccc3c3nc(-c4cccnc4)nn23)c1,0.6,nt,nt,6.0,nt,-3.8
CCOC(=O)C1CCN(C(=O)CSc2n[nH]c(-c3ccc(OC)cc3)n2)CC1,-0.4,nt,nt,0.3,nt,-1.0
CN(C)S(=O)(=O)N1CCN(c2cc(Cl)ccc2Cl)CC1,40.1*,-9.5%,0.6%,14.0,-0.8%,-4.5
Cc1cc2c(OCC(O)CNC3CCCCC3)cccc2[nH]1 (configuration not stated),3.1,1.2%,3.7%,-7.5,-6.9%,0.5
CC1CN(S(=O)(=O)c2ccccc2)CC(C)O1 (configuration not stated),1.5,1.4%,-2.5%,-35.3*,11.5%,1.2
Cc1nc(SCc2ccc(Br)cc2)[nH]c(=O)c1C,2.9,1.3%,0.1%,-41.4*,5.1%,-18.1
COc1ccc(-c2nc(CSCC(=O)N3CCN(c4ccccc4)CC3)c(C)o2)cc1,9.6,nt,nt,-7.7,nt,-4.7
N#CC1=C(N)NC(SCC(=O)O)=C(C#N)C12CCCC2,3.1,3.3%,7.6%,-1.5,15.1%,-1.8
O=C(Nn1cnc2ccccc2c1=O)C1CCCCC1,2.8,0.1%,-0.7%,-30.4*,-6.7%,0.6
COc1cc(C(=O)NNC(=O)C2CC=CCC2C(=O)O)cc(OC)c1OC (configuration not stated),2.7,3.5%,1.9%,-9.5,0.4%,-4.5
Cc1cccc(NC(=O)Nc2nnc(N3CCCC3)s2)c1,7.6,nt,nt,-1.4,nt,-4.0
COc1ccc(NC(=O)c2oc3ccccc3c2NC(=O)c2cc(OC)c(OC)c(OC)c2)cc1,1.9,nt,nt,0.1,nt,-0.7
COc1ccccc1-c1ccc(Nc2cccc(C(F)(F)F)c2)nn1,-1.2,1.6%,-2.4%,-13.3,-9.7%,-8.8
CCOC(=O)C1CCCN(Cc2ccc(-c3ccccc3)cc2)C1 (configuration not stated),4.0,-4.4%,3.9%,-16.6,-6.3%,4.8
